Source: the supplement of paper PMC8387472

What was measured:
Experiment in all cases: fraction of edited reads among all mapped reads; higher = more Cas9 editing
Details in all cases: mESC; 2uM; 72 h treatment, harvest day 5
[1] = compound: CC(=O)O/N=C1\C(=O)N(Cc2cc(Cl)ccc2Cl)c2ccc(Cl)cc21
[2] = compound: CC(C)(C#N)c1ccc(N2C(=O)OCc3cnc4ccc(-c5cnc6ccccc6c5)cc4c32)cc1
[3] = compound: CCCCOc1c(C(=O)c2c(F)cc(C)cc2F)c[nH]c2nncc1-2
[4] = compound: CCN1CCN(CC(=O)Nc2ccc(-c3cccc4c(=O)cc(N5CCOCC5)oc34)c3sc4ccccc4c23)CC1
[5] = compound: CCc1c2c(nc3ccc(OC(=O)N4CCC(N5CCCCC5)CC4)cc13)-c1cc3c(c(=O)n1C2)COC(=O)[C@]3(O)CC [Irinotecan HCl Trihydrate]
[6] = compound: CCn1c(=O)c(-c2ccc(Cl)cc2Cl)cc2cnc(Nc3ccc(N4CCNCC4)c(F)c3)nc21
[7] = compound: CNc1ccc([N+](=O)[O-])c(Nc2ccc3[nH]ncc3c2)n1
Rifapentine = compound: CO[C@H]1/C=C/O[C@@]2(C)Oc3c(C)c(O)c4c(O)c(c(/C=N/N5CCN(C6CCCC6)CC5)c(O)c4c3C2=O)NC(=O)/C(C)=C\C=C\[C@H](C)[C@H](O)[C@@H](C)[C@@H](O)[C@@H](C)[C@H](OC(C)=O)[C@@H]1C [Rifapentine]
[8] = compound: COc1ccccc1-c1cc(Nc2cccc(CS(N)(=O)=O)c2)ncn1
[9] = compound: C[C@@H]1CN(CC(=O)Nc2ccc3c(c2)Cc2cccc(-c4cc(=O)cc(N5CCOCC5)o4)c2S3)C[C@H](C)O1
[10] = compound: Cc1cc(C)nc(SCC(=O)Nc2ncc(Cc3cccc4ccccc34)s2)n1
[11] = compound: Cc1ccc(C(=O)NCCCCCC(=O)Nc2ccccc2N)cc1
[12] = compound: Cc1cccc(CC(=O)N2CCc3c2ccc(-c2cn(C)c4ncnc(N)c24)c3F)n1
[13] = compound: NC(=O)c1ccc2nc(-c3ccc(Oc4ccc(Cl)cc4)cc3)[nH]c2c1 [Chk 2 inhibitor II (BML-277)]
Tucidinostat (Chidamide) = compound: Nc1cc(F)ccc1NC(=O)c1ccc(CNC(=O)/C=C/c2cccnc2)cc1 [Tucidinostat (Chidamide)]
Pemetrexed = compound: Nc1nc2[nH]cc(CCc3ccc(C(=O)N[C@@H](CCC(=O)O)C(=O)O)cc3)c2c(=O)[nH]1 [Pemetrexed]
[14] = compound: Nc1ncnc2c1c(-c1cnc3[nH]ccc3c1)nn2C1CCCC1
[15] = compound: O=C(c1cccc(Cl)c1F)N1CCN(Cc2cccc(Nc3nccs3)n2)CC1
Kenpaullone = compound: O=C1Cc2c([nH]c3ccc(Br)cc23)-c2ccccc2N1 [Kenpaullone]
Genistein = compound: O=c1c(-c2ccc(O)cc2)coc2cc(O)cc(O)c12 [Genistein]

Row | Target | fraction of edited reads among all mapped reads [1] | fraction of edited reads among all mapped reads [2] | fraction of edited reads among all mapped reads [3] | fraction of edited reads among all mapped reads [4] | fraction of edited reads among all mapped reads [5] | fraction of edited reads among all mapped reads [6] | fraction of edited reads among all mapped reads [7] | fraction of edited reads among all mapped reads (Rifapentine) | fraction of edited reads among all mapped reads [8] | fraction of edited reads among all mapped reads [9] | fraction of edited reads among all mapped reads [10] | fraction of edited reads among all mapped reads [11] | fraction of edited reads among all mapped reads [12] | fraction of edited reads among all mapped reads [13] | fraction of edited reads among all mapped reads (Tucidinostat (Chidamide)) | fraction of edited reads among all mapped reads (Pemetrexed) | fraction of edited reads among all mapped reads [14] | fraction of edited reads among all mapped reads [15] | fraction of edited reads among all mapped reads (Kenpaullone) | fraction of edited reads among all mapped reads (Genistein)
1 | 3.0 (DMSO control at this site: 1-bp insertion 0.109, MH deletion 0.149, edited 0.09) TGCTAGCGCCCCCACAAAGCGGACCAGCCAGCACTATAGGGAATAAGGCCAACTTGCACCC | 0.101 | 0.0887 | 0.115 | 0.0444 | 0.124 | 0.099 | 0.103 | 0.178 | 0.123 | 0.0619 | 0.162 | 0.0928 | 0.145 | 0.126 | 0.0815 | 0.12 | 0.0841 | 0.0816 | 0.193 | 0.13
2 | 34.0 (DMSO control at this site: 1-bp insertion 0.184, MH deletion 0.385, edited 0.103) ATTATAGGACCCTGAGGGAGCAGAGATGTGGGAATGGGGGCCGAGCCAATTGTGATGTAAG | 0.119 | 0.107 | 0.0942 | 0.0488 | 0.159 | 0.0937 | 0.114 | 0.157 | 0.129 | 0.0719 | 0.159 | 0.112 | 0.134 | 0.113 | 0.104 | 0.0912 | 0.0944 | 0.0799 | 0.18 | 0.112
3 | 33.0 (DMSO control at this site: 1-bp insertion 0.008, MH deletion 0.771, edited 0.112) CATTAAGAGCAGCTGCCGGCCCCCAAGTGGACAGAGCTGGCCCTGCTGATTCAACAGTGCA | 0.133 | 0.111 | 0.123 | 0.0458 | 0.162 | 0.115 | 0.126 | 0.211 | 0.163 | 0.0718 | 0.187 | 0.109 | 0.168 | 0.147 | 0.108 | 0.111 | 0.108 | 0.0838 | 0.237 | 0.146
4 | 15.0 GCGCCTCCAATGACCCAGTGGGATCCTACTCCATAATGGGATCCTGGGGATTCCTCGCTCC | 0.105 | 0.0725 |  |  |  |  |  | 0.107 |  |  | 0.136 | 0.0776 |  |  | 0.0802 |  |  |  |  | 0.132
5 | 8.0 GCATGCGTGTTTTGGGACAATGTAGTATACATTTGGGAGGCTCTCAGCTTTTCCCAATAAA | 0.0233 | 0.0207 | 0.0186 |  |  |  |  |  |  |  | 0.021 |  |  |  | 0.0159 | 0.0154 | 0.0205 |  | 0.0456 | 
6 | 23.0 AGAACAAAGCGCTCATATAACGATATGGGGGGTTATGGGGGGTTGAATTGCTTCAGCACGA |  |  |  |  |  |  | 0.981 |  |  |  |  |  |  |  |  |  |  | 0.94 |  | 
7 | 45.0 (DMSO control at this site: 1-bp insertion 0.017, MH deletion 0.666, edited 0.101) TTACACAGCATGAACTGCTAGGTGATGATGTCAGATTCGGTTTTACTAACTTCTCCAAAAA | 0.115 | 0.112 | 0.119 | 0.0494 | 0.153 | 0.113 | 0.133 | 0.203 | 0.144 | 0.0499 | 0.195 | 0.111 | 0.151 | 0.127 | 0.0928 | 0.0998 | 0.0941 | 0.069 | 0.233 | 0.139
8 | 1.0 (DMSO control at this site: 1-bp insertion 0.521, MH deletion 0.323, edited 0.141) GTGTCACAGTGCACGAGTGACGGGATAATGTGCTGACAGGTAATTGATAGGCTTCCAACTT | 0.144 | 0.154 | 0.163 | 0.0521 | 0.194 | 0.145 | 0.207 | 0.256 | 0.203 | 0.152 | 0.243 | 0.141 | 0.218 | 0.174 | 0.14 | 0.132 | 0.176 | 0.112 | 0.33 | 0.159
9 | 47.0 (DMSO control at this site: 1-bp insertion 0.095, MH deletion 0.585, edited 0.118) GAGTGGTCCCGAGCCAGGAACTGTGTGTGTTGCAGGGGGGCAGTAACTCCCCAACTCCCTC | 0.124 | 0.13 | 0.135 | 0.0496 | 0.156 | 0.121 | 0.151 | 0.198 | 0.151 | 0.0862 | 0.199 | 0.123 | 0.171 | 0.143 | 0.0948 | 0.12 | 0.129 | 0.0848 | 0.244 | 0.148
10 | 31.0 (DMSO control at this site: 1-bp insertion 0.315, MH deletion 0.329, edited 0.026) ACCTCCACAGGCTGGGTGGCCCGGAGGCTGGGCGGCCCGGAGGCTGGGCTGGGCGAGTATC | 0.0285 | 0.0243 | 0.0286 | 0.0119 | 0.0428 | 0.0286 | 0.0363 | 0.0504 | 0.0355 |  | 0.0451 | 0.0289 |  |  | 0.0207 | 0.0406 | 0.0296 | 0.0243 | 0.0456 | 0.026
11 | 16.0 (DMSO control at this site: 1-bp insertion 0.172, MH deletion 0.29, edited 0.05) CGGACTGCACACATGGGTAGGATCGTGCACGCGAGGTAGGATCGTGCACGCGAAGTTATTC | 0.0491 | 0.0603 | 0.0612 | 0.0319 | 0.079 | 0.0596 | 0.0609 | 0.0951 | 0.076 | 0.0437 | 0.0974 | 0.052 | 0.0804 | 0.0597 | 0.0541 | 0.0594 | 0.0586 | 0.043 | 0.128 | 0.0716
